# Peg3 prom inh = Peg3 promoter-driven luciferase inhibitors, primary screen, cell-based, HeLa, luciferase luminescence; inhibition, % at 20 µM; HeLa PEG-Prom luciferase reporter, overnight; hit rate 1.7% among 360,000;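 active means inhibition of at least 50% at 20 µM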
# TWEAK-Fn14 inh = inhibitors of TWEAK-Fn14 signaling, primary screen, luciferase reporter cells, uHTS; TWEAK-stimulated Fn14 reporter cells, luciferase luminescence, 8 h; inhibition, % at 10 µM; hit rate 2% among 360,000; in the data active means inhibition above about 50%
# TROY NFkB inh = inhibitors of TROY-driven NF-kB signaling, primary screen, Q293 LMP1-TROYcd cells, NF-kB luciferase, uHTS. Q293 LMP1-TROYcd NF-kB luciferase reporter, 4 h. inhibition, % at 10 µM. hit rate 0.98% among 360,000. AID 1347056, 2019;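 active means compounds whose plate-normalised and pattern-corrected inhibition of the luciferase reporter signal at the single screening dose is 50% or more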
# CF NFkB block = inhibitors of PAF-induced NF-kB signaling, primary screen, cell-based, GFP fluorescence, uHTS | KKLEB NF-kB-GFP reporter, GFP fluorescence overnight | inhibition, % at 5 µM | hit rate 0.86% among 360,000 | AID 588850, 2011;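 active means at least 50% inhibition at 5 µM, scaled per plate between neutral and stimulator controls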;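 further: PAF is a Pseudomonas aeruginosa culture filtrate used as stimulus; plate controls were PAF-stimulated DMSO wells for no effect and unstimulated DMSO wells for full effect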
# HIF-2a inh = HIF-2a reporter inhibitors, primary screen, luminescence, 786-0 RCC cells | inhibition, % at 18.8 µM | 786-0 RCC cells HIF-2a reporter, luciferase luminescence, overnight | hit rate 0.72% among 360,000;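 active means inhibition of the luminescence signal of 40% or more relative to plate controls, in a single-dose primary screen at 18.75 µM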
# KKLEB cytotox = cytotoxicity in KKLEB CF airway cells, primary screen, cytotoxicity control for CF NF-kB inhibitor project, cell-based, uHTS, fluorescence assay plates; hit rate 0.36% among 360,000; KKLEB CF airway cells viability, ATPlite luminescence, overnight; active compounds read low; cells stimulated with P. aeruginosa culture filtrate; activity change (cytotoxicity), % at 5 µM;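 active means corrected activity change at or below -50% at 5 µM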
# Starred values were filed as active, the others as inactive; · = no result given. Rows were chosen to be rich in hits. Some 4% of all compounds tested hit in one or more screens of this group.
SMILES,Peg3 prom inh,TWEAK-Fn14 inh,TROY NFkB inh,CF NFkB block,HIF-2a inh,KKLEB cytotox
Cc1cc(=O)oc(C)c1C(=O)N1CCCc2ccccc21,4,97*,12,3,10,1
C=C[C@]1(C)C=C2CC[C@H]3[C@@](C)(CCC[C@@]3(C)C(=O)O)[C@@H]2CC1,6,-16,32,16,14,-8
Cc1ccc(NC(=O)C2CCN(C(=O)c3ccccc3C)CC2)cc1,13,1,1,6,18,0
CCOc1ccc(CCN2C(=O)C(=O)N([C@@H](CC(C)C)CN3CCC[C@H]3CN3C(=O)C(=O)NC[C@@H]3Cc3ccccc3)C[C@@H]2Cc2ccccc2)cc1,·,24,11,·,-40,·
Cc1ccc2c(c1)c1c3n2CCCNC3CCC1 (centres undefined),13,3,10,10,3,-12
COc1ccc(CN2C(=O)CSCC2(C)C(=O)Nc2c(C)cccc2C)cc1OC (centres undefined),·,·,·,·,4,·
COc1ccc(C(=O)c2cc([N+](=O)[O-])ccc2N2CCOCC2)cc1,7,-1,21,60*,29,-29
CC(=O)CSc1nnc(-c2ccc3c(c2)OCO3)o1,-70,58*,31,-18,-28,2
CC1=CC(=O)C=CC1=Nc1ccc(N(C)C)cc1,-4,67*,9,43,-37,-5
CN(C)CCN(Cc1ccc(Cl)cc1)c1ccccn1,-34,-8,-3,-8,5,39
Cc1cc(OCC(=O)Nc2ccc(CN3CCOCC3)cc2)c2c(C)c(C)c(=O)oc2c1,21,-16,-15,-131,-23,9
CCOC(=O)c1c(Nc2ccccc2OCCOC)n[nH]c1C,4,-2,5,1,15,-16
COc1cccc(S(=O)(=O)NCc2ccc(C(=O)Nc3ccc(Cl)c(Cl)c3)cc2)c1,5,6,-2,-11,13,4
COc1ccccc1C(=O)NC(=S)Nc1ccccc1N1CCCC1,-29,76*,78*,-23,-105,-11
CN(C)CCCN(C(=O)CCc1ccccc1)c1nc2ccc(Br)cc2s1,106*,-8,11,24,-3,-21
O=C(NCCCN1CCOCC1)C(=O)N/N=C/c1c2ccccc2cc2ccccc12,70*,-14,-5,-15,33,-5
CCNC(=O)c1ccccc1NC(=O)C1CC(=O)N(C(C)C)C1 (centres undefined),4,6,14,0,9,5
COc1ccc(-n2c(-c3ccccc3)c[n+]3c2CCC3)cc1,-2,86*,-8,-8,16,11
CCOC1=CC2=C(C(=O)C(Cl)=CC2=O)[C@@H]2CN(S(=O)(=O)c3ccc(C)cc3)[C@@H](c3ccccc3)[C@H]12,49,43,12,-16,57*,-16
NC(=NC1CCCCC1)NS(=O)(=O)c1ccccc1,-4,10,-5,-9,-2,5
O=C(CCl)N1CCN2C(=O)c3ccccc3C12c1ccc(Cl)cc1 (centres undefined),87*,-3,-2,19,20,1
Cc1ccc(S(=O)(=O)N2CCN(C(=O)CN3C(=O)c4ccccc4C3=O)CC2)c(C)c1,-1,-1,-17,1,7,-1
O=C(Nc1ccc2c(c1)OCO2)c1cc(-c2cccc(O)c2)on1,-326,10,-82,-43,-337,8
CC(=O)c1ccc(NC(=O)Nc2ccncc2)cc1,-56,58*,5,2,-81,10
Fc1ccc(-c2nc3c4ccccc4ccn3c2Cc2ccccc2C(F)(F)F)cc1,-32,-2,59*,8,-108,-10
SMILES,Peg3 prom inh,TWEAK-Fn14 inh,TROY NFkB inh,CF NFkB block,HIF-2a inh,KKLEB cytotox
O=C(Nc1ccc(Cc2nc3ccccc3s2)cc1)c1ccncc1,-4,59*,27,6,-18,-8
CNc1cccc(-c2c(OC)cccc2OC)n1,5,-21,-3,7,14,-2
Cc1ccc(-c2cc(C(=O)Nc3sc4c(c3C(=O)NCc3ccco3)CCC4)[nH]n2)c(O)c1,35,-6,-8,15,16,-22
COc1ccc(NC(=O)c2ccccn2)cc1,-1,84*,57*,1,31,-14
CCOc1ccc(C(=O)Nc2sc3c(c2C(=O)OC)CC(C)(C)NC3(C)C)cc1,79*,-41,6,30,2,-40
Cc1cc(N)ncc1[N+](=O)[O-],0,25,-1,-6,21,8
Cc1nn2cc(-c3ncc(C(F)(F)F)cc3Cl)cnc2c1Br,-67,51*,56*,3,-57,0
CN(c1ccc(OCC(=O)Nc2nc3ccccc3s2)cc1)S(=O)(=O)c1ccccc1,-7,41,51*,-8,-4,7
Cc1ccc(/C=C2\SC(=S)N(CCCC(=O)N3CCOCC3)C2=O)cc1,4,-2,9,4,58*,-9
N#CCCn1cc(/C=N/NC(N)=S)c(-c2ccc(-c3ccccc3)cc2)n1,31,51*,13,-13,15,6
O=C(CSc1nnc(-c2c[nH]c3ccccc23)o1)N(Cc1ccccc1)c1ccc(F)cc1,3,64*,31,-4,-76,20
Cn1c(C2CCCCC2)nc2cc(N)ccc21,-7,-7,28,-10,6,-4
OCC1(Cc2ccc(Cl)cc2)CCN(Cc2ccccc2F)CC1,-2,-8,20,14,15,-2
CCc1nc2c(OCCn3cccc3)cccn2c1N(C)C(=O)c1ccccc1F,6,0,0,-9,5,1
Cc1cccc(CN2C(=O)[C@@H]3Cc4c([nH]c5ccccc45)C(C)(C)N3C2=O)c1,35,50,38,17,6,-3
Cn1cccc1C(=O)NC(=O)COC(=O)C12CC3CC(CC(O)(C3)C1)C2,-102,44,79*,4,-92,-10
CCC(C)(C)NC(=O)CN(C(=O)CCC(=O)Nc1nccs1)c1ccc2c(c1)OCCO2,35,64*,52*,-2,22,-8
